Calb FLC: C. albicans growth modulation with fluconazole; C. albicans CaCi-2 (fluconazole-resistant clinical isolate) + fluconazole, Alamar Blue growth, 48 h; growth inhibition, % (concentration not given with the values); hit rate 0.57% among 300,000; AID 1979;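 active = growth inhibition above about 58% in most replicates, limit read from the data, passing the limit was not always enough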;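 note: all wells also contain fluconazole at 8 µg/ml as a sub-toxic cotreatment; 0% = median of DMSO wells and 100% = median of geldanamycin control wells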
ATG4B inh: blocks human ATG4B protease cleavage of LC3 substrate. inhibition, % at 8.33 µM. Q9Y4P1. AID 504462. hit rate 0.51% among 340,000. ATG4B cleavage of LC3-PLA2, NBD-HPC fluorescence, 1 h; in the data active = inhibition above about 40%
FAS-TE inh: FAS thioesterase (human) inhibition; recombinant FAS-TE, OMFH fluorogenic substrate, fluorescence endpoint; inhibition, % at 15 µM; hit rate 0.67% among 360,000; AID 602261;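 active = compounds whose normalised, plate-corrected inhibition of enzyme fluorescence in the single-dose primary screen is 50% or more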;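 note: 0% = DMSO with enzyme and 100% = substrate without enzyme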
NadD inh: inhibitors of Staphylococcus aureus NadD; inhibition, % at 20 µM; hit rate 0.78% among 360,000; AID 602399; purified NadD enzyme, colorimetric absorbance read-out; in the data active = inhibition above about 26%
SUMO Mot1 rescue: inhibitors of SUMOylation pathway: yeast Mot1-301 growth rescue; S. cerevisiae Mot1-301 growth rescue, ATP luminescence, 38.5C; percent above DMSO median, 100 means doubled; growth rescue, % at 18.8 µM; hit rate 1% among 320,000; AID 2716;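 active = every valid replicate shows activation above 250% relative to neutral control wells; inactive = the rest, any valid replicate at or below 250%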;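 note: OY570 slx delta 5 strain wells were the positive control but not used for scaling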
NadD inh conf: NadD (S. aureus) inhibition, single concentration confirmation; shares compounds with NadD inh; purified S. aureus NadD, colorimetric enzyme assay; inhibition, % at 20 µM; AID 624309; hit rate 13% among 2,000; in the data active = inhibition mostly above about 42%, no sharp cut-off; inactive = mostly below about 42%
* = called active by the depositor. Hits are enriched below; roughly 3.1% of the tested compounds scored in any of these assays.

What do the screens show for `O=C1N/C(=N\N=C\c2ccc3ncccc3c2)SC1Cc1ccc(SC(F)F)cc1` (stereo not given)?
Calb FLC: 6; ATG4B inh: -9; FAS-TE inh: 0; NadD inh: 33*; SUMO Mot1 rescue: -26; NadD inh conf: 10

How did Cc1ccc(OCC(=O)Nc2ccc(N3CCCC3)cc2)cc1C do in these assays?
Calb FLC: -24; ATG4B inh: 4; FAS-TE inh: -8; NadD inh: 32*; SUMO Mot1 rescue: -7; NadD inh conf: -8

How did Cc1ccsc1C(=O)N1CCCC(C)(C(=O)NS(=O)(=O)C2CC2)C1 (stereo not given) do in these assays?
FAS-TE inh: 2; NadD inh: 5

How did Nc1c(C(=O)Nc2ccccc2)sc2nc(-c3ccco3)ccc12 do in these assays?
Calb FLC: 12; ATG4B inh: 7; FAS-TE inh: 6; NadD inh: 35*; SUMO Mot1 rescue: 58; NadD inh conf: 26

What do the screens show for `CC(C)(C)OC(=O)[C@H](Cc1ccccc1)NC(=O)c1ncn2c1c(=O)[nH]c1ccc(Br)cc12`?
FAS-TE inh: -13; NadD inh: 40*; NadD inh conf: 4

Results for COc1ccc(/C=C/C(=O)Nc2cccnc2Cl)cc1 ?
Calb FLC: 2; ATG4B inh: 5; FAS-TE inh: 0; NadD inh: -4; SUMO Mot1 rescue: 144

How did COC(=O)CCCC1=CC2=CC(=O)C(C)(OC(=O)c3cccs3)C(=O)C2=CN1Cc1ccc2c(c1)OCO2 (stereo not given) do in these assays?
Calb FLC: 7; ATG4B inh: -2; FAS-TE inh: -2; NadD inh: 36*; SUMO Mot1 rescue: 0; NadD inh conf: 28

What do the screens show for `O=C1CC(=C2c3ccccc3-c3ccccc32)C(=O)N1CCN1CCN(c2cccc(Cl)c2)CC1`?
Calb FLC: -13; ATG4B inh: -2; FAS-TE inh: 16; NadD inh: 69*; SUMO Mot1 rescue: -4; NadD inh conf: 60*

Results for O=C(Nc1ccc(Cl)cc1F)C1CCCN(C2=NS(=O)(=O)c3ccccc32)C1 (stereo not given) ?
ATG4B inh: -9; FAS-TE inh: 2; NadD inh: -6

What do the screens show for `Cc1ccc(-c2[nH]c3cc(C(=O)NCCCn4ccnc4)ccc3c(=O)c2O)cc1`?
Calb FLC: 74; ATG4B inh: -18; FAS-TE inh: -28; NadD inh: 54*; SUMO Mot1 rescue: 3; NadD inh conf: 19

Results for CN(Cc1cn(Cc2ccc(F)cc2)nn1)C1CN(Cc2cn(Cc3ccc(F)cc3)nn2)S(=O)(=O)C1 (stereo not given) ?
FAS-TE inh: -14; NadD inh: 0

Results for O=C(CN1CCC(NC(=O)c2ccccc2Cl)CC1)NCc1ccco1 ?
Calb FLC: 9; ATG4B inh: -3; FAS-TE inh: -12; NadD inh: -2; SUMO Mot1 rescue: -1

How did CCOc1ccc(N2C(=O)/C(=C\c3ccc(O)c(OC)c3)S(=O)(=O)C2c2cccc([N+](=O)[O-])c2)cc1 (stereo not given) do in these assays?
Calb FLC: 0; ATG4B inh: -4; FAS-TE inh: -1; NadD inh: 43*; SUMO Mot1 rescue: -1; NadD inh conf: 62*

What do the screens show for `CCOc1ccc(C2C(C(=O)Nc3ccccc3)=C(C)N=c3s/c(=C/c4cccc(OCC(=O)O)c4)c(=O)n32)cc1` (stereo not given)?
Calb FLC: 4; ATG4B inh: 25; FAS-TE inh: 4; NadD inh: 33*; SUMO Mot1 rescue: 6; NadD inh conf: 44

Results for CC(C)C[C@H](NC(=O)C1CC(=O)N(c2ccc(F)cc2)C1)C(=O)N1CCCCC1 (stereo not given in full) ?
Calb FLC: -3; ATG4B inh: -5; FAS-TE inh: -1; NadD inh: 2; SUMO Mot1 rescue: -8

What do the screens show for `Cc1nn(C)c(Cl)c1C(=O)NCC(=O)NCc1ccccc1`?
Calb FLC: 1; ATG4B inh: -2; FAS-TE inh: -3; NadD inh: -4; SUMO Mot1 rescue: 5

What do the screens show for `COc1ccc(N2C(=S)N=C(Nc3cccc(C)c3)C23CCCCC3)cc1`?
Calb FLC: inconclusive; ATG4B inh: 0; FAS-TE inh: -4; NadD inh: 0; SUMO Mot1 rescue: -10

What do the screens show for `Oc1ccc(C[C@@H](CN2CCCC2CN2C(=S)NC[C@@H]2Cc2ccccc2)N2C[C@H](Cc3ccccc3)N(CC3CCCCC3)C2=S)cc1` (stereo not given in full)?
FAS-TE inh: -93; NadD inh: 44*; NadD inh conf: 13

Results for c1ccc(-c2nc(N3CCCCCC3)c3ccccc3n2)nc1 ?
Calb FLC: -3; ATG4B inh: 14; FAS-TE inh: -5; NadD inh: 13; SUMO Mot1 rescue: -14

How did Cc1ccc(C(=O)NCCNC(=O)c2ccc(C)nc2)cc1 do in these assays?
Calb FLC: 2; ATG4B inh: -11; FAS-TE inh: -9; NadD inh: -7; SUMO Mot1 rescue: 13

Results for CCc1nc(NCC2CC2)c2nnn(Cc3ccccc3)c2n1 ?
FAS-TE inh: -1; NadD inh: -4

How did CNc1c2cccc(C)c2nc2c(C(=O)NCCN(C)C)cccc12 do in these assays?
ATG4B inh: -17; FAS-TE inh: -40; NadD inh: -4

What do the screens show for `Cc1ccc(Oc2nnc(-c3ccc(C)cc3)c3ccccc23)cc1`?
Calb FLC: -2; ATG4B inh: 6; FAS-TE inh: 8; NadD inh: 8; SUMO Mot1 rescue: 0

Results for COc1ccc(NC2CCCN(C(=O)COc3ccc(C(C)=O)cc3)C2)cc1 (stereo not given) ?
FAS-TE inh: -7; NadD inh: -10

How did CCOC(=O)Cc1csc(NC(=O)C(NC(=O)C2CCC(C)CC2)C(C)C)n1 (stereo not given) do in these assays?
Calb FLC: -11; ATG4B inh: -3; FAS-TE inh: -1; NadD inh: -6; SUMO Mot1 rescue: -13

What do the screens show for `C=CCn1c(-c2ccc(N)cc2)nc2ccccc21`?
Calb FLC: 1; ATG4B inh: -7; FAS-TE inh: -6; NadD inh: -2; SUMO Mot1 rescue: 265

What do the screens show for `O=C(CSc1nc2ccc(NC(=O)CSc3nnnn3-c3ccccc3)cc2s1)Nc1ccccc1`?
Calb FLC: -1; ATG4B inh: 9; FAS-TE inh: 2; NadD inh: 39*; SUMO Mot1 rescue: 0; NadD inh conf: 20

What do the screens show for `COc1ccccc1Cc1c(-c2ccco2)nc2ccc(Br)cn12`?
FAS-TE inh: -2; NadD inh: 45*; NadD inh conf: 26
